# FBPA coupling cs: inhibits coupling enzyme system, counter-screen for aldolase hits. coupling enzyme system counterscreen, AmpLite Red fluorescence. activity change, negative = inhibition, % at 58.2 µM, hits read low. 290,000 compounds, 0.67% hits. AID 2472; in the data active = activity change below about -30%
#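 Counterscreen of the coupled detection system alone, without aldolase: glyceraldehyde-3-phosphate coupling enzymes plus AmpLite Red readout. Compounds at 57.5 uM final, 10 min RT preincubation, 20 min RT reaction, fluorescence 525/598 nm.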
# Giardia killer: kills Giardia lamblia. activity change, % at 7.66 µM, hits read low. Giardia lamblia trophozoite viability. 340,000 compounds, 0.15% hits; in the data active = activity change below about -80%; inconclusive = between about -30% and that limit;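 note: parasites exposed to compound for two days anaerobically before the ATP read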
#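 ATP-content bioluminescence gauges trophozoite survival. Cells (100/well) receive compound and incubate anaerobically for 48 hrs at 37 deg C; detection reagent follows for 15-30 min at room temperature.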
# Sfp PPTase inh: blocks B. subtilis Sfp PPTase activity; Potency, µM, for inactives: largest response in the series, negative = inhibition, most hits filed as inhibitors; Q9F4F7; 310,000 compounds, 3.5% hits; Biochemical Sfp PPTase activity, qHTS;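 note: the enzyme is Sfp with the accession as filed and its product quenches rhodamine fluorescence; potency is the fitted concentration of half-maximal effect; 0% = enzyme reaction without inhibitor and -100% = no enzyme wells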
#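 Sfp 15 nM + cpd, 15 min RT; start w/ rhodamine-CoA 5 uM, BHQ-2-YbbR 12.5 uM (final); 50 mM Hepes pH 7.6, 10 mM MgCl2, 0.01% NP-40, 0.01% BSA; read 525/598 nm at 0 and 30 min.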
# ELG1 DNA repair: inhibitors of ELG1-dependent DNA repair in HEK293T cells | HEK293T ELG1-luciferase reporter, luminescence, 16 h; DNA damage induced by 5-fluorouridine | Potency, µM (doses to about 46.1 µM), without a hit: top-dose activity change, negative = inhibition, actives largely listed as inhibitors | 330,000 compounds, 2.3% hits | AID 504467; note: potency is the fitted concentration of half-maximal effect; nearly all actives have a fitted effect of over 55% in size
#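 Step one: seed 2,000 cells per well. Step two: pin-transfer compound or DMSO alongside 5-fluorouridine. Step three: incubate 16 hr, 37 °C, 5% CO2. Step four: add ONE-Glo, wait 30 min, read luminescence.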
# * marks the source's active call; other numbers are inactive results; ? = inconclusive; · = no result given; ! = a repeat was not active. This is a sample that favours compounds with a hit; in the whole collection about 5.5% have one here. Unless noted, calls come from the whole dose curve; as a rule, active = well fitted curve in the direction sought with a large enough effect; inconclusive = small, poorly fitted or top-dose-only effect, or another doubt; inactive = no such curve, though single readings can be large; an effect the other way counts as inactive or inconclusive. Unless noted, % is set by controls: 0 for no effect and ±100 for the full control effect.
SMILES,FBPA coupling cs,Giardia killer,Sfp PPTase inh,ELG1 DNA repair
Cc1cccc(N2C(=O)CN(Cc3ccccc3)C2=S)c1,-2,3,16%,0%
CC1(C)C(=O)NC(=O)N1Cc1ccccc1,·,-3,·,17%
CNC(=O)c1c(NC(=O)c2nc3ccccc3s2)sc2c1CCC2,-5,·,18µM*,?
COc1ccc([C@H]2C(C#N)=C([S-])N[C@](C)(O)[C@@H]2[n+]2ccccc2)cc1,-8,-21,25µM*,4%
CCOC(=O)C1=C(C)NC(SCC(N)=O)=C(C#N)C1c1ccccc1 (stereo not given),1,13,14%,-9%
O=C(Nc1nc(-c2ccccn2)cs1)c1ccc2c(c1)OCCO2,-6,-28,13%,?
Cc1ccc(-c2noc(C3CCN(C(=O)Nc4ccc(C#N)cc4)CC3)n2)o1,1,2,6%,26µM*
COc1cc2c(cc1OC)-c1c(OC)c(OC)cc3ccnc(c13)C2=O,-34*!,-84*,-4%,?
COc1ccc2[nH]c(=O)c(CN(Cc3ccccc3)Cc3nnnn3CC3CCCO3)cc2c1 (stereo not given),-3,40,-2%,-27%
O=C(c1ccc(S(=O)(=O)c2cccc(Cl)c2)c([N+](=O)[O-])c1)N1CCN(c2ccccn2)CC1,-8,2,-18%,18µM*
CC(/C=C/c1ccco1)=N\NC(=O)CNc1ccc2ccccc2c1,-7,-10,-6%,5%
CC(=O)C(C(C)=O)C(c1ccccc1)c1nc2ccccc2[nH]c1=O (stereo not given),3,37,8%,22%
COCCn1c(-c2ccc(SC)cc2)nc2c1c(=O)[nH]c(=O)n2CC(C)C,3,6,-10%,0%
CCOC(=O)c1c(O)cc(C)cc1Nc1ccccc1,6,13,-14%,2%
N=C1/C(=C\c2ccc(-c3cccc(Cl)c3)o2)C(=O)N=C2SC=C(c3ccccc3)N12,-4,2,6.3µM*,5%
COC1=C[C@@H](C)C2CC3OC(=O)C[C@H]4C(C)=C(OC)C(=O)C([C@@]2(C)C1=O)[C@@]34C (stereo not given in full),2,·,10%,·
COc1ccc(CNCC(O)(c2ccc(F)cc2)c2ccc(F)cc2)cc1OC,2,-24,-1%,?
CCOC(=O)c1sc(=S)n(C)c1NC(=O)c1ccccc1Cl,9,-5,18µM*,0%
O=C(CCNC(=O)C1CCN(S(=O)(=O)c2ccccc2)CC1)NCc1ccc(Cl)c(Cl)c1,·,15,5%,-9%
COc1ccc(OC(C)C(=O)Nc2cccc(OC)c2)cc1 (stereo not given),-1,1,-11%,-1%
CC(=O)N1c2ccc(S(=O)(=O)N(C)CC(=O)Nc3ccccc3C)cc2CC1C (stereo not given),·,33,9%,16µM*
OCCN(Cc1ccccc1)CC(O)COc1ccc(-c2ccccc2)cc1 (stereo not given),-3,7,50µM*,0%
Cc1cccc(NC(=O)CN2C(=O)N/C(=C/c3ccc(-c4cccc(C(=O)O)c4C)o3)C2=O)c1,5,36,32µM*,-5%
CC(Oc1ccc(Br)cc1)C(=O)NNC(=O)CCN1CCN(c2ccccc2)CC1 (stereo not given),·,-20,·,-5%
COc1cc(-c2cc(C(=O)Nc3cc(S(=O)(=O)N4CCOCC4)ccc3O)c3ccccc3n2)cc(OC)c1OC,·,-14,·,15µM*
SMILES,FBPA coupling cs,Giardia killer,Sfp PPTase inh,ELG1 DNA repair
CC(C)(C)c1ccc(OCC(=O)NNC(=S)NC(=O)c2ccccc2[N+](=O)[O-])c(Br)c1,13,12,40µM*,5%
NS(=O)(=O)c1ccc(NC(=S)NCc2ccco2)cc1,0,-24,20µM*,4%
Cc1onc(-c2ccccc2Cl)c1C(=O)Nc1sc2c(c1C#N)CCC2,0,0,18µM*,?
Clc1ccc(CNc2ncnc3nc[nH]c23)cc1,·,-18,·,·
CN(C)c1cccc(C(=O)NNC(=O)CSc2ccccc2)c1,0,7,9%,?
O=S(=O)(c1cc(F)ccc1F)N1CCC2(CC1)OCCO2,·,-9,-9%,?
Cn1c(COc2ccccc2)nnc1SCCSc1nnc(COc2ccccc2)n1C,2,2,18%,-3%
O=C(COc1ccc(S(=O)(=O)NC2CCCCC2)cc1)N1CCN(c2ccc(F)cc2)CC1,0,-26,-16%,9.2µM*
Cc1ccc(C(c2nnnn2Cc2ccccc2)N2CCN(Cc3ccncc3)CC2)cc1 (stereo not given),·,19,·,·
CCOC(=O)c1c(-c2ccc(C)o2)csc1NC(=O)CN(C)CC(=O)Nc1ccc(C)cc1,-1,7,28µM*,15µM*
CCCCCCSc1ccc([C@H]2N[C@@](Cc3ccccc3)(C(=O)OC)[C@H]3C(=O)N(C)C(=O)[C@@H]23)cc1OC,·,6,·,?
CCCC(c1nnnn1C(C)(C)C)N1CCN(Cc2ccccc2OC)CC1 (stereo not given),0,-17,56µM*,6%
COc1ccc(NS(=O)(=O)c2ccc(-c3coc(C)n3)cc2)cc1OC,·,2,-3%,0.41µM*
O=C(C1CCCCC1)N1CCC(c2nc3c(nnn3Cc3ccccc3Cl)c(=O)[nH]2)CC1,·,-21,·,·
CC1CCN(Cc2nnc(-c3cccc(Br)c3)o2)CC1,0,-3,0%,?
O=C1c2ccc3c4c(ccc(c24)C(=O)N1c1cccc(O)c1)CC3,0,67,5%,13%
O=C(CCn1c(=O)c2cccn2c2cccnc21)N1CCN(c2cccc(Cl)c2)CC1,·,-21,7%,?
O=C1Nc2ccc(S(=O)(=O)NCCC3=CCCCC3)c3cccc1c23,-34*,-5,3%,?
CC1(C)CC(=O)C2=C(C1)Oc1nc3ccccc3cc1C2C(C#N)C#N (stereo not given),0,20,-26%,23µM*
CC(=O)Nc1ccc(C)c(NC(=S)Nc2ccc(F)cc2)c1,-1,19,-9%,-10%
COc1cc(NC(=O)c2ccc(S(=O)(=O)N(C)c3ccccc3OC)cc2)cc(OC)c1,·,-8,·,15µM*
O=C(C1CCN(S(=O)(=O)c2cccnc2)CC1)N1CCN(c2cccc(Cl)c2)CC1,3,-7,9%,21µM*
O=C(CNc1cc(S(=O)(=O)N2CCOCC2)ccc1NCC1CCCO1)Nc1ccc(C(F)(F)F)cc1 (stereo not given),·,11,·,?
Cc1cccc(N2CCN(C(=O)c3cc4n(n3)C(C(F)(F)F)CC(c3ccco3)N4)CC2)c1C (stereo not given),-1,0,2%,21µM*
CC(C)NC(=O)CCCOc1ccc(Cl)cc1Cl,-5,8,-1%,?
SMILES,FBPA coupling cs,Giardia killer,Sfp PPTase inh,ELG1 DNA repair
O=C(/C=C/c1ccccc1)Nc1cccc(C(=O)NCCCCc2ccccc2)c1,·,11,·,·
O=C(COC(=O)/C=C/c1ccco1)NCc1ccco1,1,11,50µM*,8%
CCOC(=O)c1c(-c2cccs2)csc1N,-11,0,-21%,-15%
N#Cc1ccc(OS(=O)(=O)c2ccc(-c3ccon3)s2)cc1,·,20,9%,3%
N#CCCN(Cc1cccnc1)C(=S)NCc1ccco1,0,0,25µM*,?
FC(F)(F)c1ccccc1-c1nc(NC2CCNCC2)c2ccccc2n1,0,·,8%,·
CCOC(=O)C1CCCN(C(=O)Cn2ncc3c([nH]c4ccc(C)cc43)c2=O)C1 (stereo not given),0,-21,4%,2%
CC(=O)Nc1nc(-c2ccc3c(c2)CCN3S(C)(=O)=O)cs1,-2,16,56µM*,?

# Compound activity deposited in PubChem BioAssay by National Center for Advancing Translational Sciences (NCATS).
